Records with an inconclusive call do not appear. Active and inactive are the calls of the source. Rule for the calls, unless noted: active = hit-call score of the fitted dose curve at least 0.9, where 1 is the maximum; inactive = score below 0.9.
Assays:
[1] = read-out: Interleukin-8 (IL8), CXCL8 (gene 3576); assay: BSK_3C_IL8: BioMAP Diversity Plus: 3C Assay for Interleukin-8 (IL8) Biomarker Activity (AID 2283020); settings: primary human endothelial cells (HUVEC); actives raise or lower the signal
Outline: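 Endothelial primary cells of human umbilical vein origin are dosed with chemical; after 24 h the IL-8 biomarker is measured by ELISA, and concentration–response is fitted in both directions versus DMSO.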

[2] = read-out: Monokine induced gamma interferon (MIG), CXCL9 (gene 4283); assay: BSK_3C_MIG: BioMAP Diversity Plus: 3C Assay for Monokine induced gamma interferon (MIG) Biomarker Activity (AID 2283021); settings: primary human endothelial cells (HUVEC); actives raise or lower the signal
Outline: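 Endothelial primary cells (human umbilical vein) are dosed with test chemical in the 3C system. MIG levels are measured by ELISA at 24 h and fitted in both directions relative to DMSO.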

[3] = target: human Vitamin D Receptor (VDR), VDR (gene 7421) (UniProt P11473); assay: ATG_VDR_TRANS: Attagene TRANS-FACTORIAL HepG2 Assay for human Vitamin D Receptor (VDR) (AID 2283022; active = hit-call score of the fitted dose curve at least 0.9, where 1 is the maximum)
Outline: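 Steps: transfect HepG2 with GAL4-UAS-driven reporter constructs; dose compounds 24 h; isolate RNA, reverse-transcribe, PCR-amplify with 6-FAM-labelled primer extension and HpaI digestion; quantify fragments by capillary electrophoresis relative to DMSO.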

[4] = BSK_3C_SRB: Viability Assessment in the BioMAP Diversity Plus: 3C Assay (AID 2283023); settings: primary human endothelial cells (HUVEC);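 note: fitted both ways against DMSO so a hit may be signal rise or drop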
Outline: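 Absorbance at 560 nm of sulforhodamine B-stained (0.1%) total protein served as a cytotoxicity readout in human umbilical vein endothelial cells, 24 h after chemical treatment. Signal was fitted bidirectionally relative to DMSO.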

[5] = read-out: Matrix Metallopeptidase 1 (MMP1), MMP1 (gene 4312); assay: BSK_BE3C_MMP1: BioMAP Diversity Plus: BE3C Assay for Matrix Metallopeptidase 1 (MMP1) Biomarker Activity (AID 2283024); settings: primary human bronchial epithelial cells; actives raise or lower the signal
Outline: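 MMP1 signal, measured by ELISA after a 24 h chemical exposure of human primary bronchial epithelial cells, is analysed with bidirectional fitting using DMSO as negative control.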

[6] = BSK_3C_Vis: BioMAP Diversity Plus: 3C Assay for Morphology Visualization (AID 2283025); settings: primary human endothelial cells (HUVEC);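 note: fitted both ways so gain or loss versus DMSO counts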
Outline: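 Morphology read by light microscopy serves as a background control for the multiplexed 3C assay in human umbilical vein endothelial cells, taken 24 h after dosing, with DMSO as the negative control and bidirectional curve fitting.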

[7] = read-out: Pselectin, SELP (gene 6403); assay: BSK_4H_Pselectin: BioMAP Diversity Plus: 4H Assay for Pselectin Biomarker Activity (AID 2283026); settings: primary human endothelial cells (HUVEC); actives raise or lower the signal
Outline: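 Endothelial primary cells (human umbilical vein) are dosed, incubated 24 h, and assayed for surface P-selectin by ELISA; responses in either direction are fitted relative to the DMSO negative control.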

[8] = BSK_4H_SRB: Viability Assessment in the BioMAP Diversity Plus: 4H Assay (AID 2283027); settings: primary human endothelial cells (HUVEC);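 note: cells exposed to compound for 24 h before staining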;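 for AC50: curves fitted both ways versus DMSO so AC50 may be loss or gain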
Outline: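 Cytotoxicity read-out in primary human endothelial cells: after 24 h compound exposure, cells were TCA-fixed (10%), stained with 0.1% SRB and absorbance taken at 560 nm. Values fitted in both directions relative to DMSO.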

[9] = BSK_BE3C_SRB: Viability Assessment in the BioMAP Diversity Plus: BE3C Assay (AID 2283028); settings: primary human bronchial epithelial cells
Outline: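 Cells (human bronchial epithelial, primary) are treated with chemicals, and after 24 h the parallel cultures are fixed in 10% TCA. These are then stained with 0.1% SRB and read at 560 nm. Gain or loss of signal is fitted relative to DMSO.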

[10] = read-out: Thrombomodulin, THBD (gene 7056); assay: BSK_3C_Thrombomodulin: BioMAP Diversity Plus: 3C Assay for Thrombomodulin Biomarker Activity (AID 2283029); settings: primary human endothelial cells (HUVEC); actives raise or lower the signal
Outline: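 Endothelial cells from umbilical vein are dosed with test chemical and incubated 24 h. Thrombomodulin is then quantified by ELISA, with DMSO serving as negative control and activity baseline.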

[11] = read-out: Urokinase-type plasminogen activator receptor (uPAR), PLAUR (gene 5329); assay: BSK_4H_uPAR: BioMAP Diversity Plus: 4H Assay for Urokinase-type plasminogen activator receptor (uPAR) Biomarker Activity (AID 2283030); settings: primary human endothelial cells (HUVEC); actives raise or lower the signal
Outline: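 Cell-surface uPAR ELISA signal, measured 24 h after dosing human umbilical vein endothelial cells, was analyzed with bidirectional fitting relative to DMSO. Parallel SRB staining of total protein tracked overt cytotoxicity.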

[12] = read-out: Vascular endothelial growth factor receptor 2 (Homo sapiens) (UniProt P35968); assay: BSK_4H_VEGFRII: BioMAP Diversity Plus: 4H Assay for Vascular endothelial growth factor receptor 2 (VEGFR2) Biomarker Activity (AID 2283031); settings: primary human endothelial cells (HUVEC); actives raise or lower the signal
Outline: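 ELISA read-out of VEGFRII in primary human umbilical vein endothelium, taken 24 h after chemical treatment. Responses are expressed relative to DMSO, with bidirectional fitting.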

[13] = read-out: Human Leukocyte Antigen - DR isotype (HLADR), HLA-DRA (gene 3122); assay: BSK_BE3C_HLADR: BioMAP Diversity Plus: BE3C Assay for Human Leukocyte Antigen - DR isotype (HLADR) Biomarker Activity (AID 2283032); settings: primary human bronchial epithelial cells; actives raise or lower the signal
Outline: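 Chemicals are dosed onto BE3C bronchial epithelial cultures of human origin and left 24 h. HLA-DR is then measured by ELISA, and the endpoint is fitted in both directions using DMSO as the activity baseline.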

[14] = read-out: Vascular cell adhesion molecule 1 (VCAM1), VCAM1 (gene 7412); assay: BSK_4H_VCAM1: BioMAP Diversity Plus: 4H Assay for Vascular cell adhesion molecule 1 (VCAM1) Biomarker Activity (AID 2283033); settings: primary human endothelial cells (HUVEC); actives raise or lower the signal
Outline: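 Chemicals are added to primary human umbilical vein endothelial cells. After 24 h, VCAM-1 levels are measured by ELISA. Values come from bidirectional fitting referenced to DMSO.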

[15] = read-out: Interferon-gamma inducible Protein 10 (IP10), CXCL10 (gene 3627); assay: BSK_BE3C_IP10: BioMAP Diversity Plus: BE3C Assay for Interferon-gamma inducible Protein 10 (IP10) Biomarker Activity (AID 2283034); settings: primary human bronchial epithelial cells; actives raise or lower the signal
Outline: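 IP-10 quantified by ELISA serves as the endpoint. Cells: primary human bronchial epithelium, read 24 h after compound addition. Activity is derived by bidirectional fitting with DMSO as negative control.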

[16] = read-out: Monokine induced gamma interferon (MIG), CXCL9 (gene 4283); assay: BSK_BE3C_MIG: BioMAP Diversity Plus: BE3C Assay for Monokine induced gamma interferon (MIG) Biomarker Activity (AID 2283035); settings: primary human bronchial epithelial cells; actives raise or lower the signal;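 note: MIG protein measured by ELISA in BE3C cultures after 24 h of dosing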
Outline: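 ELISA quantified MIG after 24 h exposure of primary bronchial epithelial cultures, analysed in both directions relative to DMSO. Cytotoxicity tracked in parallel cultures by sulforhodamine B staining.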

[17] = read-out: Transforming growth factor beta 1 (TGFb1), TGFB1 (gene 7040); assay: BSK_BE3C_TGFb1: BioMAP Diversity Plus: BE3C Assay for Transforming growth factor beta 1 (TGFb1) Biomarker Activity (AID 2283036;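 note: TGF-b1 protein level measured by ELISA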); settings: primary human bronchial epithelial cells; actives raise or lower the signal
Outline: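 Bronchial epithelial primary cells are treated with test chemical, then TGF-b1 is quantified by ELISA after 24 hours. Values derive from bidirectional fitting against DMSO, with cytotoxicity checked by SRB staining in parallel cultures.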

[18] = read-out: Plasminogen activator inhibitor-1 (PAI1), SERPINE1 (gene 5054); assay: BSK_BE3C_PAI1: BioMAP Diversity Plus: BE3C Assay for Plasminogen activator inhibitor-1 (PAI1) Biomarker Activity (AID 2283037); settings: primary human bronchial epithelial cells; actives raise or lower the signal
Outline: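 Values derive from bidirectional fitting against DMSO baseline of PAI-1 levels, measured by ELISA in human bronchial epithelial cells 24 h after compound addition.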

[19] = read-out: urokinase plasminogen activator (uPA), PLAU (gene 5328); assay: BSK_BE3C_uPA: BioMAP Diversity Plus: BE3C Assay for urokinase plasminogen activator (uPA) Biomarker Activity (AID 2283038); settings: primary human bronchial epithelial cells; actives raise or lower the signal
Outline: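 Bronchial epithelial cells (human, primary); chemical 24 h; uPA by ELISA; bidirectional fit vs DMSO. SRB (0.1%, after 10% TCA fixation, 560 nm) in parallel cultures for cytotoxicity.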

[20] = read-out: Urokinase-type plasminogen activator receptor (uPAR), PLAUR (gene 5329); assay: BSK_BE3C_uPAR: BioMAP Diversity Plus: BE3C Assay for Urokinase-type plasminogen activator receptor (uPAR) Biomarker Activity (AID 2283039); settings: primary human bronchial epithelial cells; actives raise or lower the signal
Outline: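 Steps: dose human primary bronchial epithelial cells, incubate 24 h, measure uPAR by ELISA, then fit gain- or loss-of-signal response bidirectionally relative to DMSO.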

Measured: AC50

Chain of human Vitamin D Receptor (VDR), VDR (gene 7421) (P11473 whole entry, looked up, the tested form may be a part): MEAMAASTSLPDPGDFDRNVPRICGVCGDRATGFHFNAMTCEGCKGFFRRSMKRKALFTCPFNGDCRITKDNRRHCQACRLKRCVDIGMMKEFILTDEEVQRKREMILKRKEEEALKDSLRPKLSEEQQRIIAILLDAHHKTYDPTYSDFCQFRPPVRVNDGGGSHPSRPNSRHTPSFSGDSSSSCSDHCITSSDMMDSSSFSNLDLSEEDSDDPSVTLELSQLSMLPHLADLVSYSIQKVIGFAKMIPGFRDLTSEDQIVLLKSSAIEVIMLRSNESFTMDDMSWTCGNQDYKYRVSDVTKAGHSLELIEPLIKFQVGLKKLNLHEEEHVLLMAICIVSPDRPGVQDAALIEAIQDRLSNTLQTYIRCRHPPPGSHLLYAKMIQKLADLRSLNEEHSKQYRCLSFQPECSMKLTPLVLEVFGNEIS

Cc1cccc([N+](=O)[O-])c1C
inactive: all assays above

NC(=O)Cn1c(=O)cc(CCN2CCN(c3nccc4sccc34)CC2)c2ccc(F)cc21
active: [7] 3.25 µM | [8] 3.97 µM | [11] 0.496 µM | [14] 7.88 µM
not listed: [4]
inactive: all other assays above

CCOC(=O)CCC(=O)OCC
not listed: [3]
inactive: all other assays above

CN1CCN(Cc2cc(-c3ccc4[nH]c(=O)oc4c3)co2)[C@@H](c2ccc(F)cc2)C1
active: [4] 28.2 µM | [11] 11.3 µM
not listed: [5] | [6] | [7]
inactive: all other assays above

CCc1c(C(=O)NN2CCCCC2)nn(-c2ccc(Cl)cc2Cl)c1-c1ccc(Br)cc1
inactive: [2] | [3] | [9] | [10] | [16] | [17]
active: [1] 7.69 µM | [4] 9.03 µM | [6] 13.2 µM | [8] 6.66 µM | [11] 6.58 µM | [13] 11 µM | [14] 9.11 µM | [15] 24 µM | [18] 11 µM | [19] 33.3 µM | [20] 14.4 µM

CCCCCCCCCCC
not listed: [3] | [12]
inactive: all other assays above

CCCCCCCCCCCCCCCC
not listed: [3]
inactive: all other assays above

Cc1ccc(C)c(O)c1C
not listed: [5] | [12]
inactive: all other assays above

Cc1cccc(Nc2cc(Cl)nc(SCC(=O)O)n2)c1C
not listed: [3] | [12]
inactive: all other assays above

FC(F)(F)C(F)(F)C(F)(F)C(F)(F)C(F)(F)C(F)(F)CCI
not listed: [3] | [12]
inactive: all other assays above

Cc1ccc(C(C)C)c(O)c1
not listed: [3] | [12]
inactive: all other assays above

CCCCCCCC=O
not listed: [5] | [12]
inactive: all other assays above

O=[N+]([O-])C(CO)(CO)CO
not listed: [5] | [12]
inactive: all other assays above

Cc1ccc(N(C)C)cc1
not listed: [5] | [7]
inactive: all other assays above

CCOc1ccc2c(c1)C(C)=CC(C)(C)N2
active: [3] 150 µM
not listed: [5] | [7] | [12]
inactive: all other assays above
